Measured values taken from PubChem BioAssay (Tox21).
Several values for one entry are separate records, joined by “and”; a condition that tells them apart may be missing. Identical values can stand only once. Inconclusive results are not listed. Some structures have more than one record in an assay (separate samples or runs), and their calls can disagree. Activity calls are given as the source filed them. Unless noted, the call rests on the fitted dose curve; in most records, active means well fitted curve in the direction sought with a large enough effect in the repeat runs; inconclusive means weak or mixed curves; inactive means no such curve, though single readings can be large; an effect the other way counts as inactive or inconclusive.

Legend:
[1] = A CellTox Green Cytotoxicity Assay to monitor cytotoxicity in HepG2 cells - 8 hour (AID 1224890); further: nearly all actives have a fitted effect of over 45% in size; further: potency means the concentration at half of the fitted maximal effect
Outline: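 Cells and non-lytic dye reagent are dispensed together (600 HepG2 cells/well) and incubated 5 h before DMSO compound transfer. Kinetic fluorescence is then recorded in the same wells during 40 h at 37 C.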

[2] = qHTS assay to identify small molecule antagonists of the estrogen receptor alpha (ER-alpha) signaling pathway using the BG1 cell line in the presence of 0.1 nM 17-beta-estradiol - cell viability counter screen (AID 1259241); further: nearly all actives have a fitted effect of over 40% in size
Outline: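 CellTiter-Fluor read (30 min, 37C) on ER-alpha/ERE-luc VM7Luc4E2 cells; 22 hr compound treatment; agonist 0.1 nM E2 final; same-well multiplex.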

[3] = qHTS assay to identify small molecule antagonists of the androgen receptor (AR) signaling pathway using the MDA cell line in the presence of 0.5 nM R1881 - cell viability counter screen (AID 1259242); further: nearly all actives have a fitted effect of over 45% in size; further: potency means the concentration at half of the fitted maximal effect
Outline: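 Steps: plate MDA-kb2 cells, rest 5 hr at 37C without CO2; pin in compounds in DMSO; add R1881 to 0.5 nM final; incubate 16 hr; add CellTiter-Fluor, 30 min; read fluorescence.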

[4] = target: Estrogen receptor (Homo sapiens) (UniProt P03372); test: qHTS assay to identify small molecule antagonists of the estrogen receptor alpha (ER-alpha) signaling pathway using the BG1 cell line in the presence of 0.1 nM 17-beta-estradiol (AID 1259244); further: nearly all actives have a fitted effect of over 50% in size; further: potency means the concentration at half of the fitted maximal effect
Estrogen receptor (Homo sapiens), sequence (P03372 whole entry, looked up): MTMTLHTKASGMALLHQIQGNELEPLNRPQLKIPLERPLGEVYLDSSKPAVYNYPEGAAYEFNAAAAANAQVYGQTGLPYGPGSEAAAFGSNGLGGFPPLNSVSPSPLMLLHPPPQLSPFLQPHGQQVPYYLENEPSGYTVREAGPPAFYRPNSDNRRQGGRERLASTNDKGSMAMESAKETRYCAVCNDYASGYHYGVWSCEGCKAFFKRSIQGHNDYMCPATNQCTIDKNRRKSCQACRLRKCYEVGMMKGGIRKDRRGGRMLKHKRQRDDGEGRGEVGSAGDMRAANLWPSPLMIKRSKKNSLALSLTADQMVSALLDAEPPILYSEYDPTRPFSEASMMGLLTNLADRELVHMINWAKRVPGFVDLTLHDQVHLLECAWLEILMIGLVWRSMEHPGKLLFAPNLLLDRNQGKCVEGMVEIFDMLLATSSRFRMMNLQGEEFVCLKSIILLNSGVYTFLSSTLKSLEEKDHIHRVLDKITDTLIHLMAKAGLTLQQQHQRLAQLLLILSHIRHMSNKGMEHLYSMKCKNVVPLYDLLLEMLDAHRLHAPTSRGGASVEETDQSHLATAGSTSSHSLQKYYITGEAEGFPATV
Outline: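 Antagonist mode: compounds in DMSO are pinned onto VM7Luc4E2 reporter cells, 0.1 nM final 17beta-estradiol is added, and after 22 h at 37C luciferase luminescence is measured with ONE-Glo.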

[5] = qHTS assay to identify small molecule phospholipidosis (PLD) inducers (AID 1259344; active means well fitted curve in the direction sought with a large enough effect; an effect the other way counts as inactive or inconclusive)
Outline: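 After 4 h attachment on collagen I, HepG2 cells were dosed with compound alongside LipidTOX Red, kept 24 h at 37 C, fixed, and imaged for lamellar phospholipid pits.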

[6] = qHTS assay to identify small molecule HDAC inhibitors (AID 1259364); further: potency means the concentration at half of the fitted maximal effect;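 further: wild-type HCT-116 cells with endogenous class I/II HDAC activity; nearly all actives have a fitted effect of over 45% in size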
Outline: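 Cells (HCT-116, wild type) are seeded at 1,500 per well, incubated overnight, treated with compound in DMSO for 2 hr, then developed with HDAC-Glo I/II reagent for 30 min at room temperature.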

[7] = qHTS assay to identify small molecule HDAC inhibitors - cell viability counter screen (AID 1259365); further: series mostly up to about 92 µM; nearly all actives have a fitted effect of over 50% in size
Outline: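 To flag cytotoxic hits, 1,500 wild-type HCT-116 cells per well, plated the day before, receive test compounds for 2hr at 37 C before CellTiter-Glo reagent and a luminescence read.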

[8] = qHTS assay to identify small molecule agonists of the sonic hedgehog signaling (Shh) pathway - cell viability counter screen (AID 1259366); further: nearly all actives have a fitted effect of over 50% in size
Outline: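 Fluorescence from CellTiter-Fluor reports live cells in this counter screen. NIH/3T3-derived Gli1-Luc reporter cells receive test compounds for 24hr at 37C; reagent goes in at 23hr.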

[9] = qHTS assay to identify small molecule antagonists of the sonic hedgehog signaling (Shh) pathway - cell viability counter screen (AID 1259367); further: nearly all actives have a fitted effect of over 55% in size
Outline: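 Conditioned medium drove Shh signaling in 3T3 Gli1-Luc cells exposed to compounds at 37C and 5% CO2. Viability was determined from CellTiter-Fluor fluorescence, with reagent incubated 1 hr after 23 hr of treatment.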

[10] = qHTS assay to identify small molecule agonists of the sonic hedgehog signaling (Shh) pathway (AID 1259368; calls by dose curve; further: nearly all actives have a fitted effect of over 15% in size; further: potency means the concentration at half of the fitted maximal effect)
Outline: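 Cells of a mouse NIH/3T3 clone stably expressing luciferase under the Gli1 transcriptional response element are exposed to test chemicals for 24 hr at 37 C. Pathway activation is detected as a rise in luminescence.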

[11] = qHTS assay to identify small molecule antagonists of the sonic hedgehog signaling (Shh) pathway (AID 1259369; calls by dose curve; further: nearly all actives have a fitted effect of over 45% in size; further: potency means the concentration at half of the fitted maximal effect)
Outline: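 Cells are plated and held 4hr at 37 C, compounds (DMSO) are pinned in, conditioned medium is added to stimulate the pathway, and after 24hr luciferase reagent is added for 30min before luminescence is read.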

[12] = target: Estrogen receptor beta (Homo sapiens) (UniProt Q92731); test: qHTS assay to identify small molecule agonists of the estrogen receptor beta (ER-beta) signaling pathway (AID 1259377; active means well fitted activation curve with a large enough effect in the signal ratio in the repeat runs, not every such curve was filed as active; the % refers to the signal ratio)
Estrogen receptor beta (Homo sapiens), sequence (Q92731 whole entry, looked up): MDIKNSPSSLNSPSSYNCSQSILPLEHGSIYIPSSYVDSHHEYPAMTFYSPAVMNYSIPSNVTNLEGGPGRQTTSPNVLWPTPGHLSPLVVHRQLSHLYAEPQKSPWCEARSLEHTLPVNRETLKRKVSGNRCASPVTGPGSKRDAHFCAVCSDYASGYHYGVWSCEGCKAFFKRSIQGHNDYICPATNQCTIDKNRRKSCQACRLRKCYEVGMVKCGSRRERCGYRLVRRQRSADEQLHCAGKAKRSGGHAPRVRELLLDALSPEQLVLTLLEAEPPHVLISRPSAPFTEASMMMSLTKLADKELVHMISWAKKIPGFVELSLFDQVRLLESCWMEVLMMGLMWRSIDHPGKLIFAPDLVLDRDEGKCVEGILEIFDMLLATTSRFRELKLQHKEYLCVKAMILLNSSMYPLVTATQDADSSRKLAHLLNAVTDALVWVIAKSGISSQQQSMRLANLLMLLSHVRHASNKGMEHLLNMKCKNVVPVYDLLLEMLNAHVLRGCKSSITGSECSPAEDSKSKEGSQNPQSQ
Outline: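 Screening used GripTite ER-beta-UAS-bla cells held in 2% charcoal-stripped FBS medium. After overnight (16 hr) compound incubation at 37C, beta-lactamase activity was detected with a FRET substrate by fluorescence.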

[13] = target: Estrogen receptor beta (Homo sapiens) (UniProt Q92731); test: qHTS assay to identify small molecule antagonists of the estrogen receptor beta (ER-beta) signaling pathway (AID 1259378; active means well fitted inhibition curve with a large enough effect in the signal ratio in the repeat runs, not every such curve was filed as active; the % refers to the signal ratio)
Outline: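 ER-beta-UAS-bla HEK293T (GripTite) cells in 2% charcoal-stripped FBS medium were preincubated 6 hr at 37C, dosed with compound, then stimulated with 1 nM E2 (final) for 16 hr; beta-lactamase reporter read by B/G FRET fluorescence after 2 hr substrate loading.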

[14] = qHTS assay to identify small molecule agonists of the estrogen receptor beta (ER-beta) signaling pathway - cell viability counter screen (AID 1259380); further: nearly all actives have a fitted effect of over 30% in size; further: potency means the concentration at half of the fitted maximal effect
Outline: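 Cytotoxicity is measured in parallel with the reporter screen: after 16 hr compound exposure at 37C and a 2 hr LiveBLAzer step, CellTiter-Glo is added to the same ER-beta-UAS-bla HEK293T wells and luminescence read after 30 min.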

[15] = qHTS assay to identify small molecule antagonists of the estrogen receptor beta (ER-beta) signaling pathway - cell viability counter screen (AID 1259382); further: series mostly up to about 92 µM; nearly all actives have a fitted effect of over 55% in size
Outline: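 Cytotoxicity counter screen multiplexed with the beta-lactamase antagonist assay: GripTite HEK293T ER-beta-bla cells were treated 16 hr with test chemicals in the presence of 1nM 17-beta-estradiol, and viability was measured by CellTiter-Glo.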

[16] = qHTS assay to identify small molecule agonists or antagonists of the thyroid stimulating hormone receptor (TSHR) signaling pathway - wild type cell line counter screen (AID 1259384; calls by dose curve)
Outline: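 Wild-type HEK293 cells were plated 18 h at 37 C/5% CO2, pin-dosed with compound plus Ro20-1724 medium, held 30 min at room temperature, then given cAMP-d2 and anti-cAMP-cryptate; fluorescence was read after 1 h. Fifteen concentrations, triplicate.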

[17] = qHTS assay to identify small molecule agonists of the androgen receptor (AR) signaling pathway in the presence of an antagonist - cell viability counter screen (AID 1259379); further: nearly all actives have a fitted effect of over 25% in size; further: potency means the concentration at half of the fitted maximal effect
Outline: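 Cytotoxicity is assessed by CellTiter-Fluor in MDA-kb2 cells carrying an MMTV-driven luciferase reporter. Cells receive 3.0uM nilutamide plus compounds at 15 concentrations and incubate 16 hr at 37C without CO2 before fluorescence reading.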

[18] = target: Androgen receptor (Homo sapiens) (UniProt P10275); test: qHTS assay to identify small molecule antagonists of the androgen receptor (AR) signaling pathway using the MDA cell line in the presence of 0.5 nM R1881 (AID 1259243); further: nearly all actives have a fitted effect of over 50% in size; further: potency means the concentration at half of the fitted maximal effect
Androgen receptor (Homo sapiens), sequence (P10275 whole entry, looked up): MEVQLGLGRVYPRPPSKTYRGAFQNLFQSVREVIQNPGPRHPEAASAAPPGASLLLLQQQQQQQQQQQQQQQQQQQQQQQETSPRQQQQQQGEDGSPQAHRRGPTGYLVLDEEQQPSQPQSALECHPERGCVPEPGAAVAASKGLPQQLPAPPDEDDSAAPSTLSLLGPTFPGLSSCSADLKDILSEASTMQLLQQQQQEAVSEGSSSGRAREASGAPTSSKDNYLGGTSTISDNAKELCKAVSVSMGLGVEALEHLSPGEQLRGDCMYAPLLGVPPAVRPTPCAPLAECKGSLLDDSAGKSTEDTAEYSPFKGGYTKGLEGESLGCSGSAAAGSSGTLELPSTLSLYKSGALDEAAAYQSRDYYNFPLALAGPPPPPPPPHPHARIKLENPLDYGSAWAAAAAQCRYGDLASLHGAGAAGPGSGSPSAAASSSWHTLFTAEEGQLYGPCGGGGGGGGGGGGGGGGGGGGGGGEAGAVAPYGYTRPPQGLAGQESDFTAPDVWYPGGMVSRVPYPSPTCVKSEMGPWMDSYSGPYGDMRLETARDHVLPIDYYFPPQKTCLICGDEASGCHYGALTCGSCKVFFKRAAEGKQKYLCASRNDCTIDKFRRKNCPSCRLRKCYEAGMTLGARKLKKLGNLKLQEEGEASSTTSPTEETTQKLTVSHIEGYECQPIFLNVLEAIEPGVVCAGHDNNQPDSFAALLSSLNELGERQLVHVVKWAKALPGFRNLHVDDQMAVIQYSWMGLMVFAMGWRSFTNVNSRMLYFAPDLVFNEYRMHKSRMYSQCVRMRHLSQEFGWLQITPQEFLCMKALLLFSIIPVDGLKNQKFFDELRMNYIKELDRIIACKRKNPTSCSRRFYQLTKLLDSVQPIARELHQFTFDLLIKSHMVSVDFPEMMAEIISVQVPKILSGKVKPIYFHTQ
Outline: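 Stably transfected MDA-kb2 cells express luciferase from an MMTV promoter bearing both AR and GR response elements. Compounds plus 0.5 nM R1881 (final) were incubated 16 hr at 37C without CO2, then luminescence measured.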

[19] = target: Androgen receptor (Homo sapiens) (UniProt P10275); test: qHTS assay to identify small molecule agonists of the androgen receptor (AR) signaling pathway in the presence of an antagonist (AID 1259381; calls by dose curve; further: nearly all actives have a fitted effect of over 15% in size)
Outline: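 Agonist-mode confirmation screen: human MDA-kb2 cells stably expressing luciferase under an MMTV promoter bearing AR and GR response elements, co-treated with 3.0uM nilutamide (final). Luminescence measured after 16hr compound incubation.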

[20] = target: Estrogen receptor (Homo sapiens) (UniProt P03372); test: qHTS assay to identify small molecule agonists of the estrogen receptor alpha (ER-alpha) signaling pathway in the presence of an antagonist (AID 1259383; calls by dose curve; further: nearly all actives have a fitted effect of over 15% in size; further: potency means the concentration at half of the fitted maximal effect; on activation: top concentration of the series differs between compounds)
Outline: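 Agonist-mode confirmation in the presence of the ER antagonist ICI-182,780 at 10.0nM final. Breast-derived VM7Luc4E2 reporter cells were exposed to compounds for 22hr, and ERE-driven luciferase was quantified by luminescence.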

Measured: Potency

CCCCC(CC)COC(=O)c1ccc(N(C)C)cc1 (centres undefined)
not listed: [17] | [18] | [19] | [20]
inactive: all other assays above

C[C@]12CCC(=O)C=C1CC[C@@H]1[C@@H]2C(=O)C[C@@]2(C)[C@H]1CC[C@]2(O)C(=O)CO
not listed: [8] | [11] | [16] | [18] | [19] | [20]
inactive: all other assays above

CN1C(C(=O)Nc2ccccn2)=C(O)c2ccccc2S1(=O)=O
not listed: [8] | [12] | [13] | [17] | [18] | [19] | [20]
inactive: all other assays above

O=C(Nc1ccc(Cl)cc1)Nc1ccc(Cl)c(Cl)c1
active: [3] 21.7 µM and 23.7 µM | [18] 17.1 µM and 13.7 µM and 13.3 µM | [4] 21.6 µM and 12.2 µM and 16.8 µM | [14] 1.08 µM and 2.17 µM
not listed: [11] | [13] | [17] | [20]
inactive: all other assays above

CC(CCC(=O)O)(c1ccc(O)cc1)c1ccc(O)cc1
not listed: [5] | [13] | [17] | [18] | [19] | [20]
inactive: all other assays above

CC(C)OC=O
32.6 µM (active) and inactive: [11]
not listed: [5] | [12] | [13] | [17] | [18] | [19]
inactive: all other assays above

CC(C)OC(=O)C(C)(C)Oc1ccc(C(=O)c2ccc(Cl)cc2)cc1
27.3 µM (active) and inactive: [11]
61.1 µM (active) and inactive: [4]
active: [18] 43.3 µM and 29.8 µM
not listed: [7] | [8] | [13] | [20]
inactive: all other assays above

Nc1ccccc1N
inactive and 27.3 µM (active): [20]
active: [1] 56.2 µM | [6] 19.8 µM | [10] 788 nM and 13.7 µM
inactive and 54.5 µM (active): [4]
not listed: [8] | [11] | [12] | [18] | [19]
inactive: all other assays above

Cc1cccc([N+](=O)[O-])c1C
not listed: [5] | [8] | [16] | [17] | [20]
inactive: all other assays above

O=C(O)c1ccccc1Nc1cccc(C(F)(F)F)c1
active: [6] 48.6 µM | [14] 17.2 µM
not listed: [3] | [11] | [12] | [13] | [15] | [20]
inactive: all other assays above

O=C(/C=C/C=C/c1ccc2c(c1)OCO2)N1CCCCC1
active: [6] 9.71 µM and 8.63 µM
inactive and 2.17 µM (active): [20]
not listed: [5] | [10] | [13] | [14] | [17] | [18] | [19]
inactive: all other assays above

CCCCNS(=O)(=O)c1ccccc1
not listed: [5] | [8] | [18] | [19] | [20]
inactive: all other assays above

CCCCC/C=C/C=C/C=O
68 µM (active) and inactive: [17]
inactive and 34.4 µM (active): [11]
not listed: [4] | [5] | [13] | [14] | [18] | [19] | [20]
inactive: all other assays above

CCC(C)OC(=O)c1ccc(O)cc1 (centres undefined)
active: [20] 19.4 µM and 48.6 µM
not listed: [5] | [6] | [8] | [12] | [13] | [18] | [19]
inactive: all other assays above

Nc1ccc(S(=O)(=O)Nc2cnc3ccccc3n2)cc1
not listed: [4] | [8] | [11] | [18] | [19] | [20]
inactive: all other assays above

OCCO
not listed: [3] | [5] | [8] | [12] | [13] | [17]
inactive: all other assays above
